This is one part of the list. A number with no mark means an inactive call. Calls of active or inactive are those of the source.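 The calls were made as follows: active = inhibition of the enzyme GSTO1 above about 75% (limit read from the data); inactive = inhibition below that limit.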
Biological target: Glutathione S-transferase omega-1 (Homo sapiens) (UniProt P78417)
Assay: recombinant GSTO1 blockade by competitive ABPP – biochemical, gel ABPP, SE-Rh probe, percent inhibition, late-stage follow-up (AID 463110)
Settings: recombinant GSTO1, gel ABPP SE-Rh probe fluorescence; at 1 µM; stronger effect = higher value

Sequence of Glutathione S-transferase omega-1 (Homo sapiens) (P78417 whole entry, looked up): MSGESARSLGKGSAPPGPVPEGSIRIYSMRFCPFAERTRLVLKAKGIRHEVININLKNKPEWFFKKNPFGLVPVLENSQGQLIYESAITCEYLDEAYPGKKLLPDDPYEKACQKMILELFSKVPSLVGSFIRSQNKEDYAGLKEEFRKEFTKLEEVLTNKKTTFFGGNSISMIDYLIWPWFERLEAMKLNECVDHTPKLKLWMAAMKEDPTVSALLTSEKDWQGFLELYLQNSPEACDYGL

Structure (SMILES)	inhibition
COc1ccc(C(C(=O)NC2CCCCC2)N(C(=O)CCl)c2ccccc2Cl)cc1 (stereo not given)	23%
O=C(c1[nH]ncc1-c1ccc(Cl)cc1)C1CO1 (stereo not given)	29%
CCC1(CC)Cc2ccccc2-c2nc(CCl)[nH]c(=O)c21	79% (active)
O=c1cc(CCl)nc2scc(-c3ccccc3)n12	82% (active)
Cc1ccc(N(Cc2cc(=O)[nH]c3ccccc23)C(=O)CCl)cc1	36%

— PubChem BioAssay AID463110 (The Scripps Research Institute Molecular Screening Center, 2010)
